From PubChem BioAssay AID651828 (ICCB-Longwood Screening Facility, Harvard Medical School, 2012) come the findings set out here.

Several values for one entry are separate records, joined by “and”; a condition that tells them apart may be missing. Equal entries are not always repeated. The campaign covered roughly 20,000 compounds. About 25 (0.1%) were called active. Many of the other results were omitted from the sample, so actives are more common in it than they were. A number with no mark means an inactive call. Cut-off read from the data, not from the text of the source: active = % bound below about 75%; inactive = the rest.

The target of the test is Nucleoprotein (Rift valley fever virus (strain ZH-548 M12)) (UniProt P21700). Briefly: inhibitors of RVFV nucleoprotein–RNA binding, primary screen, biochemical, fluorescence polarization (AID 651828). Particulars: RVFV N-RNA binding, stronger effect = lower value, concentration not given here. On the technique in general: In fluorescence polarisation assays a small probe gives low polarisation when free and higher when bound to something large.
Sequence of Nucleoprotein (Rift valley fever virus (strain ZH-548 M12)) (P21700 whole entry, looked up): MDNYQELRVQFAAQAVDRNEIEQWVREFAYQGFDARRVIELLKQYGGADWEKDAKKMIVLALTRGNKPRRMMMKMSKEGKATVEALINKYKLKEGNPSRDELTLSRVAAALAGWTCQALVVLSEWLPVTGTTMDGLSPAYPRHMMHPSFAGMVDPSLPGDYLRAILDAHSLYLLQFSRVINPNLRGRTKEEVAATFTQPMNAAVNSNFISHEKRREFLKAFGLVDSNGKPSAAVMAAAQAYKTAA
`COc1cc(C2c3c(oc4ccccc4c3=O)C(=O)N2CCCOC(C)C)cc(Br)c1O` (configuration not stated): the % bound was 97.6%.
As for `CCC(C)NC(=S)NC1CCCCC1` (configuration not stated), the % bound was 112%.
Turning to `c1ccc2c(c1)OC1OC2Oc2ccccc21`, the % bound is 98.8%.
As to `O=C(CCC(=O)c1ccccc1)c1ccccc1`, the % bound is 93.9%.
For `O=C(c1cccc(N2C(=O)c3ccccc3C2=O)c1)N1CCOCC1`, the % bound is 95%.
As to `CCC1CCC(N(CC)CCN(C)C)CC1` (configuration not stated), the % bound is 112%.
As for `O=S(=O)(NNc1ncnc2sccc12)c1ccc(Cl)cc1`, the figure is 97.8%; as for `COc1c(C(=O)O/N=C(\N)c2cccs2)csc1Cl`, 95.1%; as for `CCSc1nc(=O)[nH]c2c1CCC2`, 92.2%.
For the molecule `Cc1cc(C)cc(C(=O)NC(=S)Nc2ccc3[nH]c(=O)[nH]c3c2)c1`, the % bound was 98.5%.
Take `CCN(CC)C(=O)N1CC(C)CC(C)C1` (configuration not stated): the % bound is 95.2%.
With `O=C(CS(=O)(=O)c1ccccc1)Nc1ccccc1O`, the % bound was 95.9%.
For the molecule `CS(=O)(=O)c1ccccc1C(=O)Nc1ccc2sccc2c1`, the % bound was 96%.
For `O=S(=O)(NCCN1CCOCC1)c1ccc(I)cc1`, the % bound is 94.4%.
In the case of `Cc1ccc(-c2nn3c(C)nnc3c3ccccc23)cc1S(=O)(=O)N1CCCC1`, the % bound is 93.1%.
Under `CC(C)Sc1nnc(NC(=O)C(C)(C)C)s1` stands 96.3%; under `COc1ccccc1C(c1c(C)[nH][nH]c1=O)C(C#N)C#N` (configuration not stated), 95.8%; under `CCC(=O)NC1(C(F)(F)F)C(=O)NC(C)=C1C(=O)OC` (configuration not stated), 97%.
Under `COC(=O)c1ccc(CN2CCCC(C)C2)cc1` (configuration not stated) stands 100%.
For `CN1CCC(N(C)C(=O)Nc2c[nH]c3ccccc23)CC1`, the % bound is 96.9%.
Turning to `COc1ccc(N=Nc2c(-c3ccc(OC)cc3)[nH]oc2=O)cc1`, the % bound is 75.1%.
As for `CSC(=S)Nc1ccc(C)cc1`, the % bound is 92%.
On to `CCOC(=O)c1cn[nH]c1NC(=S)Nc1ccccc1`, for which the % bound was 98.6%.
Under `Cc1ccccc1C(=O)Nc1cccc(N(C)C)c1` stands 99.1%; under `CS(=O)(=O)NCCS(=O)(=O)N1CCN(c2ccccc2)CC1`, 97.1%; under `OC1CCN(Cc2ccc[nH]2)CC1`, 95%.
For the molecule `CCC(=O)N=c1sc2cc(Br)ccc2n1CCOC`, the % bound is 101%.
For `CN1CCN(C(=O)c2ccccc2NC(=O)c2ccc(Cl)cc2)CC1`, the % bound was 100%.
`CCCCOc1ccc(C(C)(C#N)CC#N)cc1` (configuration not stated): the % bound is 102%.
On to `O=c1[nH][nH]c(=O)n1/N=C/C=C\c1ccccc1`, for which the % bound is 101%.
As to `CC[C@H](CO)Nc1nc(NCc2ccccc2O)c2ncn(C(C)C)c2n1`, the % bound is 98.6%.
As for `Cc1nc(SCC#N)c2c3c(sc2n1)CCCC3`, the figure is 103%; as for `O=C(NCCc1ccccc1)Nc1ccccc1`, 108%; as for `O=C(Nc1cccc(Nc2nccc(Nc3cccc(C(F)(F)F)c3)n2)c1)C1CC1`, 112% and 103%.
Take `FC(F)(F)COc1ccc(-c2n[nH]c(=S)o2)cn1`: the % bound was 92.8%.
Under `O=C(Nc1ccc(C(=O)N2CCCc3ccccc32)cc1)c1ccco1` stands 95.2%.
For the molecule `S=C(c1ccccn1)N1CCN(C(=S)c2ccccn2)CC1`, the % bound was 96.1%.
With `O=S(=O)(c1ccccc1)N1CCn2cccc2C1c1ccccc1` (configuration not stated), the % bound was 99.1%.
On to `CCOc1ccc(NC(=O)CSc2nc(=O)n(CCCN3CCOCC3)c3c2CCCC3)cc1`, for which the % bound is 105%.
For `CC12CCC(O)CC1=CCC1C2CCC2(C)/C(=N/N)CCC12` (configuration not stated), the % bound was 94%.
As to `O=C(Nc1ccccn1)c1cc2c(s1)CCCC2`, the % bound is 94.3%.
As for `COc1ccc(C2CC(=O)c3cnc(NCCN4CCOCC4)nc3C2)cc1` (configuration not stated), the % bound is 89.7%.
As for `COc1ccc(-c2cc(-c3nnc(N)o3)no2)cc1OC`, the figure is 92.5%; as for `CP(=O)(O)CN1CCN(CP(C)(=O)O)CC1`, 93%.
As for `COC(=O)COc1cccc(NC(=O)Cc2cccs2)c1`, the % bound is 98.5%.
Take `Cc1nc2sc(C(c3ccccc3Cl)N(C)Cc3ccccc3)c(O)n2n1` (configuration not stated): the % bound was 108%.
Consider `COc1ccc(C(=O)NCCc2cc3c(OC)ccc(OC)c3[nH]c2=O)cc1`, for which the % bound was 97.1%.
As for `O=C(Nc1ccc2c(c1)OCC1CCCN21)C1=Cc2ccccc2OC1` (configuration not stated), the figure is 96.2%; as for `Cc1cc(C(=O)Nc2ccc(C(=O)N3CCOCC3)cc2)cs1`, 88.4%; as for `CC(Sc1nnc(-c2c[nH]c3ccccc23)n1C)c1ccccc1` (configuration not stated), 96.8%.
Take `CN(C)c1ccc(C=NCC(O)CN=Cc2ccc(N(C)C)cc2)cc1` (configuration not stated): the % bound was 97.1%.
Take `Cc1ccc(S(=O)(=O)NCc2csc(C)n2)c(C)c1`: the % bound is 105%.
For `CS(=O)(=O)NCC(c1cccs1)N1CCc2ccccc21` (configuration not stated), the % bound was 95.9%.
As for `CC(=O)Oc1ccc(S(=NS(=O)(=O)c2ccccc2)c2ccc(OC(C)=O)cc2)cc1`, the % bound was 94.2%.
`Cc1nc2cc3nc(-c4cccs4)cnc3cc2n1C`: the % bound is 115%.
Regarding `COc1cc(/C=C2/C(=N)N3N=C(c4ccccc4C)SC3=NC2=O)ccc1OC(=O)c1ccco1`, the % bound was 91.3%.
Take `COCC(=O)N1CCN(c2ccccn2)CC1`: the % bound was 87.2%.
Turning to `O=C(CC1CCCC1)NCc1cn2ccsc2n1`, the % bound is 97.9%.
On to `Cc1nc(N)sc1-c1ccnc(Nc2cccc([N+](=O)[O-])c2)n1`, for which the % bound was 104%.
Under `Cc1cc(Oc2cc(C#N)c(C#N)cc2N2CCOCC2)cc(C)c1Cl` stands 95.2%; under `Cc1[nH]cc(Br)c(=O)c1OCC(=O)O`, 95.2%.
`O=C(CC1SC(=NC2CC3C=CC2C3)NC1=O)Nc1ccc(Cl)cc1` (configuration not stated): the % bound is 89.9%.
For `Cc1cccc(NC(=O)c2ccccc2-c2nc(-c3ccccc3)no2)c1`, the % bound was 89.8%.
Turning to `O=C1c2ccc(-c3nc4ccccc4c(=O)o3)cc2C(=O)N1c1ccc2c(c1)OCO2`, the % bound was 90%.
Under `COc1cc(CN2CCN3CCCC3C2C2CCCCC2)cc(OC)c1` (configuration not stated) stands 107%; under `O=C1c2ccccc2C(=O)N1CCc1nn[nH]n1`, 93.6%.
`CCCNC1=C(c2ccc(OC)cc2)C(=O)c2ccccc21`: the % bound was 95.2%.
